Laboratory results as given in PubChem BioAssay AID1159580 (chemical genetic matrix, 2015).
Out of some 5,500 compounds screened, about 2,000 (36%) were called active. Another 18% or so got no clear call; they are omitted. The list shows a part of the results. Values without a mark were called inactive. Rule as the data show it: active = normalized growth mostly below about 0.91 (no sharp cut-off); inconclusive = no clear call, values can overlap the other calls; inactive = mostly above about 0.92.

Assay: chemical genetic growth profiling, strain panel (AID 1159580);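 also: tested at 20 µM; growth read once vehicle control cultures reached saturation at 30 °C; 1 = growth at the plate median or of vehicle wells; lower values mean less growth of the strain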
Conditions: growth OD
[1] = S. cerevisiae deletion strains, locus YAL040C, strain CLN3, hits give low values
[2] = S. cerevisiae deletion strains, locus YCL061C, strain MRC1 (second series), hits give low values
[3] = S. cerevisiae deletion strains, locus YDR363W, strain ESC2, hits give low values
[4] = S. cerevisiae deletion strains, locus YER002W, strain NOP16, hits give low values
[5] = S. cerevisiae deletion strains, locus YNL128W, strain TEP1, hits give low values
[6] = S. cerevisiae deletion strains, locus YNL153C, strain GIM3, hits give low values
[7] = S. cerevisiae deletion strains, locus YNL175C, strain NOP13, hits give low values
[8] = S. cerevisiae deletion strains, locus YNL197C, strain WHI3, hits give low values
[9] = S. cerevisiae deletion strains, locus YNL224C, strain SQS1, hits give low values
[10] = S. cerevisiae deletion strains, locus YOR083W, strain WHI5 (second series), hits give low values
[11] = S. cerevisiae deletion strains, locus YGR078C, strain PAC10, hits give low values
[12] = S. cerevisiae deletion strains, locus YGR229C, strain SMI1, hits give low values
[13] = S. cerevisiae deletion strains, locus YJR075W, strain HOC1, hits give low values
[14] = S. cerevisiae deletion strains, locus YPL055C, strain LGE1, hits give low values
[15] = S. cerevisiae deletion strains, locus YPL241C, strain CIN2, hits give low values
[16] = S. cerevisiae deletion strains, locus YDL101C, strain DUN1, hits give low values
[17] = S. cerevisiae deletion strains, locus YHR030C, strain SLT2, hits give low values

## CCCn1c(=O)c2[nH]c(-c3ccc(S(=O)(=O)O)cc3)nc2n(CCC)c1=O
[1]
  normalized growth: 0.994
[2]
  normalized growth: 1.01
[3]
  normalized growth: 0.958
[4]
  normalized growth: 0.997
[5]
  normalized growth: 1
[6]
  normalized growth: 1.01
[7]
  normalized growth: 0.985
[8]
  normalized growth: 0.99
[9]
  normalized growth: 1
[10]
  normalized growth: 0.979

## CC(C)CC(NP(=O)(O)O[C@@H]1O[C@@H](C)[C@H](O)[C@@H](O)[C@H]1O)C(=O)NC(Cc1c[nH]c2ccccc12)C(=O)O (some centres not stated)
[1]
  normalized growth: 1.01
[2]
  normalized growth: 1.01
[3]
  normalized growth: 1.01
[4]
  normalized growth: 1
[11]
  normalized growth: 1.02
[12]
  normalized growth: 1.03
[13]
  normalized growth: 1.03
S. cerevisiae deletion strains, locus YMR307W, strain GAS1, hits give low values
  normalized growth: 0.994
[5]
  normalized growth: 0.993
[6]
  normalized growth: 1.04
[7]
  normalized growth: 0.998
[8]
  normalized growth: 1
[9]
  normalized growth: 0.997
[10]
  normalized growth: 1.01
[14]
  normalized growth: 1.02
[15]
  normalized growth: 1.01

## O=C1NC(c2c(F)cccc2Cl)Nc2ccccc21 (configuration not stated)
S. cerevisiae deletion strains, locus YAL013W, strain DEP1, hits give low values
  normalized growth: 1.01
S. cerevisiae deletion strains, locus YBR229C, strain ROT2, hits give low values
  normalized growth: 1.01
S. cerevisiae deletion strains, locus YCL061C, strain MRC1, hits give low values
  normalized growth: 1.03
[16]
  normalized growth: 1.02
S. cerevisiae deletion strains, locus YDL134C, strain PPH21, hits give low values
  normalized growth: 1
S. cerevisiae deletion strains, locus YDR150W, strain NUM1, hits give low values
  normalized growth: 0.987
S. cerevisiae deletion strains, locus YEL061C, strain CIN8, hits give low values
  normalized growth: 1
[11]
  normalized growth: 1.03
[12]
  normalized growth: 0.988
[17]
  normalized growth: 1
S. cerevisiae deletion strains, locus YHR087W, strain rtc3, hits give low values
  normalized growth: 1.02
S. cerevisiae deletion strains, locus YJL187C, strain SWE1, hits give low values
  normalized growth: 1
S. cerevisiae deletion strains, locus YJR043C, strain POL32, hits give low values
  normalized growth: 0.998
[13]
  normalized growth: 0.998
S. cerevisiae deletion strains, locus YKL190W, strain CNB1, hits give low values
  normalized growth: 1.01
S. cerevisiae deletion strains, locus YLR039C, strain RIC1, hits give low values
  normalized growth: 0.94
S. cerevisiae deletion strains, locus YLR058C, strain SHM2 (second series), hits give low values
  normalized growth: 1.02
S. cerevisiae deletion strains, locus YLR085C, strain ARP6, hits give low values
  normalized growth: 0.984
S. cerevisiae deletion strains, locus YLR262C, strain YPT6, hits give low values
  normalized growth: 0.926
S. cerevisiae deletion strains, locus YML094W, strain GIM5, hits give low values
  normalized growth: 1.05
S. cerevisiae deletion strains, locus YMR219W, strain ESC1, hits give low values
  normalized growth: 1
S. cerevisiae deletion strains, locus YMR263W, strain SAP30, hits give low values
  normalized growth: 0.978
[6]
  normalized growth: 1.01
S. cerevisiae deletion strains, locus YNL298W, strain CLA4 (second series), hits give low values
  normalized growth: 0.979
S. cerevisiae deletion strains, locus YNL322C, strain KRE1, hits give low values
  normalized growth: 1
S. cerevisiae deletion strains, locus YNR030W, strain Alg12, hits give low values
  normalized growth: 1.02
[14]
  normalized growth: 1
[15]
  normalized growth: 1.04
S. cerevisiae deletion strains, locus YPR135W, strain CTF4, hits give low values
  normalized growth: 1.06
S. cerevisiae strains, strain wild type, hits give low values
  normalized growth: 1.01

## O=C1/C(=C/c2c(F)cccc2Cl)Cc2ccccc21
S. cerevisiae deletion strains, locus YAR019C, strain CDC15, hits give low values
  normalized growth: 0.965
S. cerevisiae deletion strains, locus YBL105C, strain PKC1, hits give low values
  normalized growth: 0.965
S. cerevisiae deletion strains, locus YBR135W, strain CKS1, hits give low values
  normalized growth: 0.959
S. cerevisiae deletion strains, locus YBR136W, strain MEC1, hits give low values
  normalized growth: 0.962
S. cerevisiae deletion strains, locus YBR160W, strain CDC28, hits give low values
  normalized growth: 0.964
S. cerevisiae deletion strains, locus YDL017W, strain CDC7, hits give low values
  normalized growth: 0.963
S. cerevisiae deletion strains, locus YDL028C, strain MPS1, hits give low values
  normalized growth: 0.96
[16]
  normalized growth: 0.96
S. cerevisiae deletion strains, locus YDL108W, strain KIN28, hits give low values
  normalized growth: 0.967
S. cerevisiae deletion strains, locus YDL132W, strain cdc53, hits give low values
  normalized growth: 0.96
S. cerevisiae deletion strains, locus YDL214C, strain PRR2, hits give low values
  normalized growth: 0.96
S. cerevisiae deletion strains, locus YDR052C, strain DBF4, hits give low values
  normalized growth: 0.977
S. cerevisiae deletion strains, locus YDR054C, strain cdc34, hits give low values
  normalized growth: 0.961
S. cerevisiae deletion strains, locus YDR226W, strain ADK1, hits give low values
  normalized growth: 0.967
S. cerevisiae deletion strains, locus YDR477W, strain SNF1, hits give low values
  normalized growth: 0.945
S. cerevisiae deletion strains, locus YER123W, strain YCK3, hits give low values
  normalized growth: 0.876
S. cerevisiae deletion strains, locus YER133W, strain GLC7, hits give low values
  normalized growth: 0.948
S. cerevisiae deletion strains, locus YFL009W, strain cdc4, hits give low values
  normalized growth: 0.961
S. cerevisiae deletion strains, locus YFL029C, strain CAK1, hits give low values
  normalized growth: 0.961
S. cerevisiae deletion strains, locus YFR003C, strain YPI1, hits give low values
  normalized growth: 0.962
S. cerevisiae deletion strains, locus YFR019W, strain FAB1, hits give low values
  normalized growth: 0.903
S. cerevisiae deletion strains, locus YFR028C, strain CDC14, hits give low values
  normalized growth: 0.96
S. cerevisiae deletion strains, locus YGR040W, strain KSS1, hits give low values
  normalized growth: 0.947
S. cerevisiae deletion strains, locus YGR052W, strain FMP48, hits give low values
  normalized growth: 0.974
S. cerevisiae deletion strains, locus YGR092W, strain DBF2, hits give low values
  normalized growth: 0.841
[17]
  normalized growth: 0.882
S. cerevisiae deletion strains, locus YHR079C, strain IRE1, hits give low values
  normalized growth: 0.884
S. cerevisiae deletion strains, locus YHR082C, strain KSP1, hits give low values
  normalized growth: 0.916
S. cerevisiae deletion strains, locus YHR205W, strain SCH9, hits give low values
  normalized growth: 0.871
S. cerevisiae deletion strains, locus YIL147C, strain SLN1, hits give low values
  normalized growth: 0.963
S. cerevisiae deletion strains, locus YJL095W, strain BCK1, hits give low values
  normalized growth: 0.927
S. cerevisiae deletion strains, locus YJL128C, strain PBS2, hits give low values
  normalized growth: 0.929
S. cerevisiae deletion strains, locus YJL157C, strain FAR1, hits give low values
  normalized growth: 0.945
S. cerevisiae deletion strains, locus YJR016C, strain ILV3, hits give low values
  normalized growth: 0.965
S. cerevisiae deletion strains, locus YJR066W, strain TOR1 (second series), hits give low values
  normalized growth: 0.906
S. cerevisiae deletion strains, locus YJR066W, strain TOR1, hits give low values
  normalized growth: 0.892
S. cerevisiae deletion strains, locus YKL048C, strain ELM1, hits give low values
  normalized growth: 0.968
S. cerevisiae deletion strains, locus YKL067W, strain YNK1, hits give low values
  normalized growth: 0.961
S. cerevisiae deletion strains, locus YKL101W, strain HSL1, hits give low values
  normalized growth: 0.965
S. cerevisiae deletion strains, locus YKL193C, strain SDS22, hits give low values
  normalized growth: 0.961
S. cerevisiae deletion strains, locus YKL203C, strain TOR2, hits give low values
  normalized growth: 1.03
S. cerevisiae deletion strains, locus YLR113W, strain HOG1, hits give low values
  normalized growth: 0.834 (active)
S. cerevisiae deletion strains, locus YLR133W, strain CKI1, hits give low values
  normalized growth: 0.955
S. cerevisiae deletion strains, locus YLR403W, strain SFP1, hits give low values
  normalized growth: 0.927
S. cerevisiae deletion strains, locus YML070W, strain DAK1, hits give low values
  normalized growth: 0.929
S. cerevisiae deletion strains, locus YMR001C, strain CDC5, hits give low values
  normalized growth: 0.961
S. cerevisiae deletion strains, locus YMR205C, strain PFK2 (second series), hits give low values
  normalized growth: 0.956
S. cerevisiae deletion strains, locus YMR277W, strain FCP1, hits give low values
  normalized growth: 0.963
S. cerevisiae deletion strains, locus YNL006W, strain LST8, hits give low values
  normalized growth: 0.97
S. cerevisiae deletion strains, locus YNL020C, strain ARK1, hits give low values
  normalized growth: 0.947
S. cerevisiae deletion strains, locus YNL161W, strain CBK1, hits give low values
  normalized growth: 0.965
S. cerevisiae deletion strains, locus YNL183C, strain NPR1, hits give low values
  normalized growth: 0.9
S. cerevisiae deletion strains, locus YNL207W, strain RIO2, hits give low values
  normalized growth: 0.965
S. cerevisiae deletion strains, locus YNL222W, strain SSU72, hits give low values
  normalized growth: 0.965
S. cerevisiae deletion strains, locus YNL307C, strain MCK1 (second series), hits give low values
  normalized growth: 0.885
S. cerevisiae deletion strains, locus YOL078W, strain AVO1, hits give low values
  normalized growth: 0.962
S. cerevisiae deletion strains, locus YOL136C, strain PFK27, hits give low values
  normalized growth: 0.92
S. cerevisiae deletion strains, locus YOR061W, strain CKA2, hits give low values
  normalized growth: 0.942
S. cerevisiae deletion strains, locus YOR119C, strain RIO1, hits give low values
  normalized growth: 0.952
S. cerevisiae deletion strains, locus YOR231W, strain MKK1, hits give low values
  normalized growth: 0.92
S. cerevisiae deletion strains, locus YOR329C, strain SCD5, hits give low values
  normalized growth: 0.963
S. cerevisiae deletion strains, locus YPL031C, strain PHO85, hits give low values
  normalized growth: 0.928
S. cerevisiae deletion strains, locus YPL153C, strain RAD53, hits give low values
  normalized growth: 0.947
S. cerevisiae deletion strains, locus YPL204W, strain HRR25, hits give low values
  normalized growth: 0.927
S. cerevisiae deletion strains, locus YPL209C, strain IPL1, hits give low values
  normalized growth: 0.968
S. cerevisiae deletion strains, locus YPL256C, strain CLN2, hits give low values
  normalized growth: 0.887
S. cerevisiae deletion strains, locus YPR025C, strain CCL1, hits give low values
  normalized growth: 0.957
S. cerevisiae deletion strains, locus YPR106W, strain ISR1, hits give low values
  normalized growth: 0.957
S. cerevisiae deletion strains, locus YPR111W, strain DBF20, hits give low values
  normalized growth: 0.957
S. cerevisiae deletion strains, strain NNK1, hits give low values
  normalized growth: 0.943
S. cerevisiae deletion strains, strain TSCII, hits give low values
  normalized growth: 0.962
